Compound activity deposited in PubChem BioAssay by National Center for Advancing Translational Sciences (NCATS).
HCMV inh – blocks human cytomegalovirus replication; activity change, negative = inhibition, % at 57.5 µM; actives 4.5% (n = 410,000); AID 1259415; HFF cells, HCMV-luciferase reporter, 72 h; hits give low values; in the data active means activity change below about -60%; inconclusive means no clear call, values can overlap the other calls; inactive means above about -39%
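Compounds were evaluated in HFFs infected with an HCMV luciferase reporter virus (MOI 1 PFU/cell). Luciferase in lysates collected 72 h post infection served as the replication measure.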
VACV Venus inh – inhibitors of vaccinia virus (Venus reporter); Vaccinia virus Venus reporter expression, fluorescence; Potency, µM (highest dose often 36.5 µM), usual class: inhibitors; actives 0.46% (n = 330,000); calls by dose curve; tested in A549 cells; further: nearly all actives have a fitted effect of over 30% in size
TbPYK inhibitor – blocks Trypanosoma brucei pyruvate kinase. actives 0.12% (n = 410,000). AID 624173. Q57TT1. TbPYK enzyme, Kinase-Glo Plus ATP luminescence, 45 min. Potency, µM (titrated, usually from 76.8 µM), most hits filed as inhibitors; further: nearly all actives have a fitted effect of over 50% in size
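TbPYK + substrate in 50 mM TEA pH 7.2, 100 mM KCl, 10 mM MgCl2, 0.05% BSA, 0.01% Tween-20; cpd pinned; ADP 130 uM final; 45 min RT; Kinase-Glo Plus 10 min; luminescence endpoint.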
Vaccinia mCherry – vaccinia inhibition (mCherry reporter); Vaccinia virus mCherry reporter infection, fluorescence; Potency, µM (doses to about 36.5 µM), most hits filed as inhibitors; AID 720579; actives 0.63% (n = 310,000); calls by dose curve; tested in A549 cells; further: nearly all actives have a fitted effect of over 35% in size
LmPK inh – inhibitors of Leishmania mexicana pyruvate kinase. Q27686. purified LmPK, Kinase-Glo ATP luminescence, 1 h. actives 0.37% (n = 290,000). Potency, µM (highest dose often 57.5 µM), hits mostly inhibitors. AID 1721
Target sequence (Q27686 whole entry, looked up): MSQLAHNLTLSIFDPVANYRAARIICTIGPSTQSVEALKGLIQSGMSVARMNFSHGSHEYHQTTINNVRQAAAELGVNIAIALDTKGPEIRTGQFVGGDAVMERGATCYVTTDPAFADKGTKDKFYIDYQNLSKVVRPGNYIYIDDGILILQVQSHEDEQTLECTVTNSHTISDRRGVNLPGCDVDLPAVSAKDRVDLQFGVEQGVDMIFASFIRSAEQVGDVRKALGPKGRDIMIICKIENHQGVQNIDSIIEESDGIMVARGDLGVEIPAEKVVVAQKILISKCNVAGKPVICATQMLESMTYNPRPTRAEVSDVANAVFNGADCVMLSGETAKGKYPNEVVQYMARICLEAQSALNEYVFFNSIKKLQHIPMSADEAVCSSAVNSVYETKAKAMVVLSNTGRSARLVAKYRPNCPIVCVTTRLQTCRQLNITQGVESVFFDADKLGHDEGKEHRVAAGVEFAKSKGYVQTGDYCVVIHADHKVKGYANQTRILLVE
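Purified LmPK (0.1 nM) converted ADP (0.1 mM) to ATP with PEP (0.5 mM) in imidazole buffer pH 7.2 with KCl and MgCl2, 1 h at room temperature. ATP was read by Kinase-Glo luminescence; data normalized to uninhibited and no-enzyme controls.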
Hits are given with their value; – = inactive; ? = inconclusive; · = not tested or not shown; ! = not confirmed by another sample. Sampled rows, rich in hits. Any-hit rate of the full collection: about 5%. Unless noted, the call rests on the fitted dose curve; in most records, active means well fitted curve in the direction sought with a large enough effect; inconclusive means small, poorly fitted or top-dose-only effect, or another doubt; inactive means no such curve, though single readings can be large; an effect the other way counts as inactive or inconclusive.

SMILES	HCMV inh	VACV Venus inh	TbPYK inhibitor	Vaccinia mCherry	LmPK inh
FC(F)(F)c1ccc(Cl)c(-n2c(Cc3cccs3)n[nH]c2=S)c1	–	·	?	·	8.9µM
CCOC(=O)c1ccc(NC(=O)CCC(=O)NCc2ccco2)cc1	–	–	–	–	–
CCCCN(CCCNC(=O)c1cc(Nc2cccc(SC)c2)nc2ccccc12)Cc1ccccc1	-99	?	–	?	·
COc1ccc(N2CCOCC2)c(NC(=O)c2cccc3ccccc23)c1	–	·	–	·	–
COc1ccc(CCN(Cc2cccs2)S(=O)(=O)c2ccc(S(=O)(=O)N3CCCCCC3)cc2)cc1OC	–	–	–	–	–
O=C(Nc1ccccc1)N1CCc2scc[n+]2-c2ccccc21	-66.6	–	–	–	–
Cc1cncn1CCc1nc2c3ccccc3nc(SCC(=O)Nc3ccccc3F)n2n1	-67	–	–	–	·
CN(Cc1ccccc1)C(=O)c1cccc(NC(=O)Cc2ccc(NC(=O)C3CCN(C(=O)CCc4ccccc4)CC3)cc2)c1	-91.3	?	–	?	·
COc1ccc2nc(NN=C(C)c3ccccn3)cc(C)c2c1	-99	?	–	1µM	·
Cc1ccc(C)c(Nc2nn3c(=O)c4ccc(C(=O)NCCC5=CCCCC5)cc4nc3s2)c1	–	?	–	?	·
Cc1cccc(Cc2nnc(CCC(=O)N(CC3CC3)CC3CCCO3)o2)c1 (stereo unspecified)	–	–	–	–	–
Nc1ccc(Cc2nc3cc4ccccc4cc3[nH]2)cc1	?	–	–	5.6µM	–
COc1ccc(C(=O)N/N=C/C23CC[C@@H](O)CC2(O)CC[C@@H]2[C@@H]3CCC3(C)C(C4=CC(=O)OC4)CCC23O)cc1 (stereo partly specified)	-82	·	–	·	–
O=C(NC1CC1)c1cccc(NC(=O)C2CC2)c1	-81	–	–	–	·
CCCc1c2c(cc3c(=O)cc(C(=O)OCC)oc13)CCCC2	–	·	–	·	–
CCCc1cc(N2CCN(c3ccccc3)CC2)n2cnnc2n1	?	–	–	–	·
O=C(NCC(=O)N(c1cccc(F)c1)C(C(=O)NCC1CCCO1)c1ccccc1)c1ccco1 (stereo unspecified)	–	·	–	·	–
O=C(CCN1C(=O)/C(=C/c2ccccc2)SC1=S)N[C@@H](CO)Cc1ccccc1	?	·	–	·	–
Cc1nc(N2CCN(S(=O)(=O)c3ccc(Br)cc3)CC2)c2c(C)c(C)sc2n1	-63	–	–	–	–
c1ccc(-c2nc(NCC3CCCO3)c3ccccc3n2)nc1 (stereo unspecified)	-97	·	·	·	–
CCOC(=O)c1cc2c(=O)n3ccccc3nc2n(Cc2ccco2)c1=NC(=O)c1cc(C)cc(C)c1	-77	10µM	–	?	·
CSc1ccc(Cn2c(C)c(C(=O)NCc3ccc4c(c3)OCCO4)sc2=O)cc1	-74	–	–	–	·
CS(=O)(=O)N1CCN(c2ccc([N+](=O)[O-])c(SCc3ccco3)c2)CC1	–	–	–	–	–
COc1ccc(-c2n[nH]c(=S)n2-c2ccc(C)cc2)cc1OC	–	?	5.01µM	?	14.1µM
CCOC(=O)/C=C1/N(C)c2ccccc2C1(C)C	–	–	–	–	–
SMILES	HCMV inh	VACV Venus inh	TbPYK inhibitor	Vaccinia mCherry	LmPK inh
CSc1cccc(Nc2cc(C(=O)NCCc3ccc(Cl)cc3)c3ccccc3n2)c1	-102	?	–	?	·
COc1ccccc1Nc1nn2c(=O)c3ccc(C(=O)NCCc4ccccc4)cc3nc2s1	-99.2	?	–	?	·
CCOc1cc(CNc2ccccc2)cc(Br)c1OCc1ccccc1F	–	·	–	·	–
CCC(C)c1ccc(NC(=O)CC(C)=O)cc1 (stereo unspecified)	–	·	–	·	–
Cc1nn(-c2ccccc2)c2c1C(c1ccc(O)c(O)c1)N1C(=N2)C(Nc2ccccc2)=Nc2ccccc21 (stereo unspecified)	–	–	–	–	–
COc1cc(NC(=O)CCCc2nnc3n(CC(C)C)c(=O)c4sccc4n23)cc(OC)c1	–	–	–	–	·
Cc1ccc(CNC(=O)c2cc3c(=O)n4ccccc4nc3n(Cc3ccco3)c2=N)cc1	–	–	–	–	–
Cc1cc(C)n(-c2nc(NCCCN(C)C)c3c4c(sc3n2)COC(C)(C)C4)n1	–	?	–	?	–
Cc1cc(N2CCN(c3ccccc3)CC2)n2cnnc2n1	–	–	–	–	·
O=C(Nc1ccccc1F)c1coc(=O)c(Br)c1	–	–	–	–	–
COc1cc(/C=N/Nc2nc(-c3ccc(S(=O)(=O)N(C)C)cc3)cs2)ccc1O	-65.5	·	–	·	–
Cn1cccc1-c1nc2ccc([N+](=O)[O-])cc2[nH]1	–	–	–	–	–
Cc1nn(-c2ccccc2)c2c1C(c1ccc([N+](=O)[O-])cc1)N1C(=N2)C(=O)Nc2ccccc21 (stereo unspecified)	–	?	–	?	–
CCN(CC)CCN1C(=O)/C(=C\c2ccc(Cl)c([N+](=O)[O-])c2)SC1=Nc1ccc(OC)cc1	-99.1	–	–	?	–
COc1ccc(C(c2nnnn2-c2ccc3c(c2)OCCO3)N2CCC(n3c(=O)[nH]c4ccccc43)CC2)cc1 (stereo unspecified)	?	?	–	–	·
O=C(NNC(=S)Nc1ccc(Cl)cc1Cl)c1cccnc1	-64	·	–	·	·
Cc1ccccc1-n1c(Cc2cccs2)n[nH]c1=S	–	–	?	–	8.9µM
COc1ccc(-c2nnc(SCC(=O)NCc3ccccc3)nc2-c2ccc(OC)c(OC)c2)cc1OC	-78	–	–	?	·
Cc1nc2nncn2c(N2CCN(c3ccccc3)CC2)c1C	-74	–	–	–	·
CN1N/C(=C\c2ccccc2)N=C2C(=O)N(C)C(=O)N=C21	·	8.9µM	·	7.9µM	·
O=C(O)CSCC(=O)NCc1ccc(Cl)cc1Cl	–	–	–	–	–
Cc1cccc(NC(=O)C2CCN(S(=O)(=O)c3cccc4nsnc34)CC2)n1	–	–	–	–	–
CCCc1cc(N2CCN(c3ccc(OC)cc3)CC2)n2cnnc2n1	-78	?	–	?	·
O=C1C=C(N2CCCCC2)C2(CCCCC2)O1	–	–	–	–	–
OC[C@@H]1CN(Cc2ccc(-c3ccccc3)cc2)C[C@H](n2cnc3c(Nc4ccccc4)ncnc32)O1	-64.8	–	–	?	·
SMILES	HCMV inh	VACV Venus inh	TbPYK inhibitor	Vaccinia mCherry	LmPK inh
Cc1nc2ccccc2c(=O)n1N(c1ccccc1)c1ccccc1	-68	·	–	·	–
Cn1c(CN2CCN(S(C)(=O)=O)CC2)nc2cc([N+](=O)[O-])ccc21	-101	–	–	–	–
Cc1ccc(NC(=S)NCC2CCN(C(C)c3ccccc3)C2)cc1C (stereo unspecified)	-63	·	–	·	–
c1ccc2c(c1)[nH]c1ccccc12	·	–	–	–	·
COc1ccc(N2CCN(c3c4c(nc5nncn35)CCC4)CC2)cc1	-70	?	–	–	·
O=C1C=C2C=C[C@@H]3C[C@@]2(O1)[C@H]1CCCCN31	·	14µM	·	?	·
O=C1NC(=O)C(=Cc2ccc(N3CCOCC3)o2)C(=O)N1	–	–	–	–	–
CC[C@@]1(O)C(=O)OCc2c1cc1n(c2=O)Cc2cc3c(NC(=O)CN)cccc3nc2-1	-98	?	–	?	–
CN(C(=O)c1ccc(NC(=O)Cc2ccc(NC(=O)C3CCN(C(=O)CCc4ccccc4)CC3)cc2)cc1)C1CC1	–	–	–	–	·
Cc1oc(-c2ccc(C(=O)NCCC(C)C)cc2)nc1CN1CCc2ccccc21	–	–	–	–	·
